Results filed as inconclusive are left out. The source made the active and inactive calls. Rule for the calls, unless noted: active = hit-call score of the fitted dose curve at least 0.9, where 1 is the maximum; inactive = score below 0.9.
How the values were obtained:
[1] = CCTE_Shafer_MEA_acute_per_network_burst_electrodes_number_mean: CCTE's Neural Acute Assay for Mean Number of Electrodes in a Network Burst, Shafer Lab (AID 2284021);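 note: curves fitted for decreases only so hits reduce electrodes per burst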
In short: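 Cultures of rat cortex neurons were exposed on DIV 13 or 15 to compounds at 0.03-40 uM in at least three wells each. Activity over 40 min before and 40 min after exposure at 37 C gave the percent change in electrodes per network burst.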

[2] = CCTE_Shafer_MEA_acute_network_burst_percentage: CCTE's Neural Acute Assay for Percentage of Network Bursts, Shafer Lab (AID 2284022);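 note: curves fitted for loss so actives lower network burst percentage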;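 for outcome: rat primary cortical neuron networks on multiwell MEA recorded 40 min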
In short: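 Cortical neurons from rat were grown over microelectrode arrays and used on day 13 or 15 in vitro. Wells with at least 10 active electrodes received test chemical at 0.03-40 uM. Activity during 40 min of exposure was compared with the preceding 40-min baseline.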

[3] = CCTE_Shafer_MEA_acute_cross_correlation_area: CCTE's Neural Acute Assay for Area of Cross Correlation, Shafer Lab (AID 2284024);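 note: rat primary cortical neuron networks on 48-well MEA at DIV 13 or 15 with 40 min exposure; area under pooled inter-electrode spike cross-correlation near zero lag as percent change from own baseline; curves fitted for loss of cross-correlation area so actives lower synchrony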
In short: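 Acute exposure of mature rat cortical networks (day 13 or 15 post-plating) to 0.03-40 uM compound. Spontaneous spiking on MEA, 40 min pre- and post-dose at 37 C.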

[4] = CCTE_Shafer_MEA_acute_cross_correlation_HWHM: CCTE's Neural Acute Assay for Cross Correlation at Half Width at Half Maximum, Shafer Lab (AID 2284026);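 note: percent change per well from pre-dose baseline in spike cross-correlogram half width; hits are a decrease in cross-correlogram half width relative to DMSO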;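 for outcome: spontaneous network firing of rat primary cortical neurons on multiwell microelectrode arrays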
In short: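 Primary cortex (rat), MEA, DIV 13/15; compound 0.03-40 uM; 40 min pre + 40 min post at 37 C; spike threshold 8x rms; wells need ≥10 active electrodes; endpoint = % change in cross-correlogram HWHM vs baseline, DMSO negative control.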

[5] = CCTE_Shafer_MEA_acute_synchrony_index: CCTE's Neural Acute Assay for Synchrony, Shafer Lab (AID 2284027);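 note: network synchrony index of spontaneous spiking in primary rat cortical neurons on MEAs; fitted for loss of signal so actives lower synchrony relative to DMSO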
In short: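 Acute exposure of rat primary cortical neurons (DIV 13 or 15) at 0.03-40 uM. Synchrony index, 40 min before vs after, as % change relative to DMSO control.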

[6] = target: Estrogen receptor (Homo sapiens) (UniProt P03372); assay: CCTE_Deisenroth_AIME_384WELL_LUC_Active: CCTE's 384-well Estrogen Receptor Transactivation Assay with AIME metabolic competence (ERTA luciferase; metabolism positive), Deisenroth Lab (AID 2284030; active = hit-call score of the fitted dose curve at least 0.9, where 1 is the maximum)
In short: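 In this metabolism-positive format, a 2-hour exposure to alginate-immobilized rat S9 precedes a 24 hour luciferase transactivation readout in VM7Luc4E2 cells. Dosing spans 10 concentrations from 0.002 to 200 uM.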

Estrogen receptor (Homo sapiens), sequence (P03372 whole entry, looked up): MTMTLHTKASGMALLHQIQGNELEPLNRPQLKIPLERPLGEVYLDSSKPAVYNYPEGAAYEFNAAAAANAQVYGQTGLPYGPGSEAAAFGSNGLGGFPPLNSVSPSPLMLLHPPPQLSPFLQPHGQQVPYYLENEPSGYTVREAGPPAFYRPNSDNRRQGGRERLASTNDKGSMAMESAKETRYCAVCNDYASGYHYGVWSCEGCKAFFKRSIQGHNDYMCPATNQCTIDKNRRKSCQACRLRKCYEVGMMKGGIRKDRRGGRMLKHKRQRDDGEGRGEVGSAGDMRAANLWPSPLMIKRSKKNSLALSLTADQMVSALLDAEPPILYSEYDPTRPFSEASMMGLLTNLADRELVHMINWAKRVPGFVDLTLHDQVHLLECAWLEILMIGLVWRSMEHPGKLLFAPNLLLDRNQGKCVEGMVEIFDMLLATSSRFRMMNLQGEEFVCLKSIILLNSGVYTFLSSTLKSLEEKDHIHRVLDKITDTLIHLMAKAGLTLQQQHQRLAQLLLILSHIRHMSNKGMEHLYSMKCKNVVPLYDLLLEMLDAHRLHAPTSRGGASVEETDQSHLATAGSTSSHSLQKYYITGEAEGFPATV

Compound | outcome [1] | outcome [2] | outcome [3] | outcome [4] | outcome [5] | outcome [6] | AC50 [1] | AC50 [2] | AC50 [5] | AC50 [6] | AC50 [4]
c1cc(-c2ccncc2)ccn1 | inactive | inactive | inactive | inactive | inactive | – | – | – | – | – | –
FC(F)(F)C(F)(F)C(F)(F)C(F)(F)C(F)(F)C(F)(F)CCI | inactive | inactive | inactive | inactive | inactive | – | – | – | – | – | –
CNCc1cc(F)ccc1Oc1ccc(Cl)c(Cl)c1 | inactive | inactive | inactive | inactive | inactive | inactive | – | – | – | – | –
CN[C@H]1CC[C@@H](c2ccc(Cl)c(Cl)c2)c2ccc(S(N)(=O)=O)cc21 | – | – | inactive | inactive | – | – | 29.9 µM (active) | 31 µM (active) | 32 µM (active) | – | –
Nc1ccc2c(c1)C(=O)c1ccccc1C2=O | inactive | inactive | inactive | inactive | inactive | – | – | – | – | 72.1 µM (active) | –
COc1ccc2c(c1)c(CC(=O)O)c(C)n2C(=O)c1ccc(Cl)cc1 | inactive | inactive | inactive | inactive | inactive | – | – | – | – | – | –
CN1CCCC1=O | inactive | inactive | inactive | inactive | inactive | inactive | – | – | – | – | –
CCOC(=O)C(C)(C)Oc1ccc(Cl)cc1 | inactive | inactive | inactive | inactive | inactive | – | – | – | – | – | –
CCCCCCCCCCO | inactive | inactive | inactive | – | – | inactive | – | – | 20 µM (active) | – | 20 µM (active)
CCCc1cc(=O)[nH]c(=S)[nH]1 | inactive | inactive | inactive | inactive | inactive | inactive | – | – | – | – | –
Cc1ccc(C)c(O)c1C | inactive | inactive | inactive | – | – | inactive | – | – | 31.6 µM (active) | – | 33.9 µM (active)
C=CCOC(=O)c1ccccc1C(=O)OCC=C | inactive | inactive | inactive | inactive | inactive | – | – | – | – | – | –
